According to PubChem BioAssay AID602441 (National Center for Advancing Translational Sciences (NCATS), 2012):
In all, about 1,300 compounds went through this assay and fewer than 10 were called active. Another 9% or so got no clear call; they are omitted. Calls come from the whole dose curve; as a rule, active = well fitted curve in the direction sought with a large enough effect; inconclusive = small, poorly fitted or top-dose-only effect, or another doubt; inactive = no such curve, though single readings can be large or run the other way. A selection follows. Entries that show only a call come without a potency.

test: qHTS for antagonists of the Thyroid Stimulation Hormone Receptor: Hit Validation in Parental Cell Line; conditions: parental HEK293 cells lacking TSHR, counter-screen; series mostly up to 56.9 µM
Source text: The thyroid-stimulating hormone receptor (TSHR) is a member of the 7 trans-membrane-spanning receptor (7TMR) family of cell surface receptors. TSHR-mediated hyperthyroidism is important in thyroid pathology. The development of small molecule antagonists of TSHR may lead to therapeutic approaches for TSHR-mediated hyperthyroidism caused by constitutively activating mutations or stimulating auto-antibodies associated with Graves' disease. Graves' disease is the leading cause of hyperthyroidism and is caused by autoantibodies that stimulate TSHR (TsAbs) causing thyroid growth and unregulated overproduction of thyroid hormones and existing treatments have liabilities (agranulocytosis). In addition, TSHRs are known to be expressed in multiple extrathyroidal tissues including bone, brain, kidney, testis, fat and cells of the immune system but the role of the TSHR in these tissues is not clear. Therefore, TSHR antagonists/inverse agonists could be used as probes of extrathyroidal TSHR function. Finally, TSHR inverse agonists, which are a subclass of antagonists that inhibit agonist-independent (or basal or constitutive) TSHR signaling, could be used to inhibit TSH-independent signaling in patients with recurrent or metastatic thyroid cancer who are receiving thyroid hormone to suppress TSH.
In collaboration between scientist from the NCGC and the NIDDK, a miniaturized HTRF high-throughput screen was developed. It's a cell based assay, where an anti cAMP antibody contains a fluorescent cryptate tag (excitation 337 nm; emission 620 nm) and the acceptor is cAMP-d2 (excitation 620 nm; emission 665 nm). When antibody and cAMP-d2 interact and are excited by a 337 nm light, a FRET occurs resulting in emission at 665 nm. The assay is competition between cAMP-d2 and cAMP (from the cell lysate). The homogeneous protocol allows for one step dispense after stimulation that is automation friendly. This is a hit validation assay in a counterscreen using parental HEK 293 cells lines.
NIH Chemical Genomics Center [NCGC]
NIH Molecular Libraries Probe Centers Network [MLPCN]
Assay Provider: Marvin Gershengorn, NIDDK
An anti cAMP antibody contains a fluorescent cryptate tag (excitation 337 nm; emission 620 nm) and the acceptor is cAMP-d2 (excitation 620 nm; emission 665 nm). When antibody and cAMP-d2 interact and are excited by a 337 nm light, a FRET occurs resulting in emission at 665 nm. The assay is competition between cAMP-d2 and cAMP (from the cell lysate). The homogeneous protocol allows for one step dispense after stimulation that is automation friendly. This assay uses parental HEK-EM 293 cells

SMILES | Potency
CCN(CC)S(=O)(=O)c1cccc(NC(=O)CNc2cccc(S(=O)(=O)N3CCOCC3)c2)c1 | inactive
O=C(COC(=O)c1ccccc1SCC(=O)N1CCCC1)Nc1ccccc1 | inactive
O=C(CSc1nc(-c2ccc(Cl)cc2)cs1)Nc1cccc([N+](=O)[O-])c1 | inactive
O=C(NCCc1ccccc1)C(=O)NCC1OCCCN1S(=O)(=O)c1cc(F)ccc1F (configuration not stated) | inactive
Cc1ccc(C)c(S(=O)(=O)N2CCN(C(=O)C3CCN(c4ncnc5sc(C)c(C)c45)CC3)CC2)c1 | inactive
O=C(CNc1ccc(C(F)(F)F)cc1)Nc1cccc(S(=O)(=O)N2CCCC2)c1 | inactive
O=c1c2ccccc2nnn1CSc1nnc(-c2cccs2)n1Cc1ccccc1 | inactive
C=CCn1c(SCC(=O)c2cccs2)nc2sc(CC)cc2c1=O | inactive
O=C(Nc1nnc(S(=O)(=O)N2CCCCC2)s1)c1cccc(Br)c1 | inactive
C=CC(C)(C)c1c2occc2c(O)c2ccc(=O)oc12 | inactive
CCCCOc1ccc(/C=N/Nc2cc(N3CCOCC3)nc(C)n2)cc1 | inactive
COc1ccc(-c2nc(NC(=O)c3cc(C(C)(C)C)nn3C)sc2C)cc1 | inactive
CCN(CC)S(=O)(=O)c1cccc(C(=O)/C=C2/N(C)c3ccccc3C2(C)C)c1 | inactive
COc1ccc(C(=O)N2CCN(c3ccc([N+](=O)[O-])c(NCCc4ccc(OC)c(OC)c4)c3)CC2)cc1 | inactive
Cc1cc2c(NCc3ccccc3)ncnc2s1 | inactive
Cc1[nH]c2ccccc2c1/C=C/c1cc[n+](C)cc1 | inactive
O=C(O)c1nn(CC(=O)N2CCN(c3ncc(C(F)(F)F)cc3Cl)CC2)c(=O)c2ccccc12 | inactive
Cc1ccc(-c2csc(N(CCO)CCCn3c(C(F)(F)F)nc4ccccc43)n2)cc1 | inactive
COc1ccc(OC)c2c1C(=O)C(Cl)=C(Cl)C2=O | inactive
COc1ccc(NC(=O)c2ccc(-c3ccccc3)cc2)cc1NS(=O)(=O)c1ccc(F)cc1 | inactive
O=S(=O)(Nc1cccnc1)c1cc(Cl)ccc1Cl | inactive

SMILES | Potency
CCOc1cc(/C=C/c2ccc3cccc([N+](=O)[O-])c3n2)ccc1OCC(=O)N(C)C | inactive
Cc1nc2ccc(Nc3nc4cc(S(=O)(=O)N5CCOCC5)ccc4o3)cc2s1 | inactive
COc1ccc(C(=O)Nc2ccc(Cl)c(S(=O)(=O)Nc3ccccc3OC)c2)cc1 | inactive
CSc1cccc(NC(=O)C2CCCN(S(=O)(=O)c3ccc(F)cc3)C2)c1 (configuration not stated) | inactive
O=S(=O)(/N=C(/Nc1cccc2ccccc12)c1ccccc1)c1cccs1 | inactive
Cc1cc(=O)[nH]c(SCC(=O)Nc2ccc(Br)cc2)c1C#N | inactive
COc1ccc(-c2c(C(F)(F)F)[nH]n3c(=O)cc(-c4ccccc4)nc23)cc1 | inactive
Nc1ncc(Br)cc1S(=O)(=O)Nc1cc(C(F)(F)F)cc(C(F)(F)F)c1 | inactive
COC(=O)c1ccc(/C(O)=C(\C#N)c2nc3ccccc3s2)cc1 | inactive
Cc1ccc(S(=O)(=O)/N=C2/NC(=O)/C(=C\c3cc(Br)cc(Br)c3O)S2)cc1 | inactive
CCCC(=O)N(C1CC(C)C(C#N)(C#N)C1(C#N)C#N)N(C)C (configuration not stated) | inactive
Cc1ccc(OCCSc2ncccn2)c(C)c1 | inactive
CCSC1=NSC2=NC(=O)/C(=C\c3coc4ccccc4c3=O)C(=N)N12 | inactive
Cc1ccc(C(=O)Nc2nc(-c3ccc(F)cc3)cs2)o1 | inactive
Cc1cc(NC(=O)CC(C)C)c(=O)n(Cc2cccc(F)c2)c1 | inactive
O=C(Nc1nc(-c2cccs2)c(-c2cccs2)s1)C1CCCC1 | inactive
O=C(COc1ccc(Cl)cc1Cl)Nc1ccc(C(=O)Nc2ccccc2C(=O)O)cc1 | inactive
O=C(NCc1ccc2c(c1)OCO2)C12CN(Cc3ccccc3)CC1C(c1cccc([N+](=O)[O-])c1)=NO2 (configuration not stated) | inactive
Fc1ccc(/C=C2\CCCC3=C2Nc2ncnn2C3c2ccc(F)cc2)cc1 (configuration not stated) | inactive
COCC(C)n1c(COc2ccccc2F)nnc1SCc1c(C)noc1C (configuration not stated) | inactive
COc1ccc(S(=O)(=O)n2cnc3ccccc32)c(C)c1 | inactive

SMILES | Potency
C=CC[C@H](CC(=O)N(CCO)Cc1ccccc1)C(=O)N[C@H](COC(=O)[C@@H](CC=C)Cc1ccc(F)cc1)C(C)(C)C | inactive
Cc1cc(Br)ccc1OCC(=O)NC1CCCC1 | inactive
O=C(/C=C/c1ccc(Cl)cc1Cl)NCCSCc1ccccc1 | inactive
COCCn1nnnc1C(c1cccs1)N1CCN(c2cc(C)ccc2C)CC1 (configuration not stated) | inactive
CC1=C(OC(=O)c2ccccc2)C(C)(C)C(c2ccccc2)OC1=O (configuration not stated) | inactive
O=C(Nc1nnc(C(F)(F)F)s1)c1ccc(Br)s1 | inactive
O=C(Nc1ccn(Cc2ccccc2F)n1)c1ccc(COc2ccccc2Cl)cc1 | inactive
Cc1ccc(Oc2cc(NC(=O)CCCn3nc([N+](=O)[O-])cc3C)cc([N+](=O)[O-])c2)cc1 | inactive
Cc1cccc(OCCCCc2c(C)n[nH]c2C)c1C | inactive
O=C(CC1S/C(=N/N=C2CCCCCC2)NC1=O)Nc1ccc(Br)cc1F (configuration not stated) | inactive
COc1ccc(/C=C2/SC(=S)NC2=O)cc1OCc1ccccc1 | inactive
Cc1cc(C)c(-c2csc(NC(=O)/C=C/c3cccs3)n2)c(C)c1 | inactive
O=C(NCC1CCCN(C(=O)c2cccc(C(F)(F)F)c2)C1)c1ccc(F)cc1 (configuration not stated) | inactive
O=C1NC(=S)N(C(=O)c2ccc(F)cc2)/C1=C/c1ccccc1 | inactive
O=C(Nc1cccc(S(=O)(=O)N2CCCCC2)c1)c1ccc2c(=O)n3c(nc2c1)CCCCC3 | inactive
CCN(Cc1ccccc1)c1ccc(/C=N/NC(=O)c2cccc(S(=O)(=O)N3CCOCC3)c2)cc1 | inactive
CCOc1ccc(NS(=O)(=O)c2cc(NC(=O)c3cccc(C)c3)ccc2Cl)cc1 | inactive
NS(=O)(=O)c1ccc(NCc2ccccc2OCc2ccccc2F)cc1 | inactive
CCCc1ccc(-c2c(C)sc(NC(=O)c3ccnn3C)c2C#N)cc1 | inactive
Cc1cc(NC(=O)c2cccc(S(=O)(=O)N3CCOCC3)c2)c2ccccc2n1 | inactive
